HT1080-NT tox: kills 2HG-producing HT-1080-NT fibrosarcoma cells; HT-1080-NT fibrosarcoma viability, CellTiter-Glo ATP luminescence, 48 h; Potency, µM (top dose mostly 46.1 µM), most hits filed as cytotoxic; hit rate 1.6% among 360,000; AID 686970;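 note: NT is the 2HG producing partner of a matched IDH1 knockdown line; nearly all actives have a fitted effect of over 55% in size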
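Toxicity toward the 2HG-producing NT line was scored as %Activity, normalised to DMSO and no-cell wells, from CellTiter-Glo luminescence after 48 hours' treatment.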
12-LOX inh: inhibitors of human 12S-lipoxygenase ALOX12 | P18054 | hit rate 1.1% among 580,000 | AID 1671190 | purified 12hLO, xylenol orange hydroperoxide absorbance | Potency, µM (top dose mostly 108 µM), most hits filed as inhibitors
Target sequence (P18054 whole entry, looked up): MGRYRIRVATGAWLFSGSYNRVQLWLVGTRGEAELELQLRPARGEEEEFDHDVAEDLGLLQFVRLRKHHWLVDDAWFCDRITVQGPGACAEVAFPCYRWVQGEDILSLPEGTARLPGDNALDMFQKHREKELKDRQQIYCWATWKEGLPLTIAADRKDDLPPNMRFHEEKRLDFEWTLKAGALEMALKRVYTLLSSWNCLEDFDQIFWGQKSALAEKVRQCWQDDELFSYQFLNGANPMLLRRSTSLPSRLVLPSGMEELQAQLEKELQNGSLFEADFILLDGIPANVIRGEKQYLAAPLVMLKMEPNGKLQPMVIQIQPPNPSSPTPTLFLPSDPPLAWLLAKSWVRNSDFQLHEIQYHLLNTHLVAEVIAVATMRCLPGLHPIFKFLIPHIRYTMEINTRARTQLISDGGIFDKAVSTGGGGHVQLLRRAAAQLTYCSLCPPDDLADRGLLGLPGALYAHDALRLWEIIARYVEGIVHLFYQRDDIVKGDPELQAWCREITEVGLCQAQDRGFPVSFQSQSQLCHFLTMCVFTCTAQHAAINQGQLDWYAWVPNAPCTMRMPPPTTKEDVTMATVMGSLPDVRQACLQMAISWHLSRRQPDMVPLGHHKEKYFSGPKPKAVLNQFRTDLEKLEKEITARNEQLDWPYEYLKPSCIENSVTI
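Purified human 12hLO (150 nM final) in 25 mM Hepes, 0.01% Triton X-100, pH 7.0 was preincubated 15 min at room temperature with compound. Then 40 uM arachidonic acid was added, 30 min. Hydroperoxide was read by Fe-XO absorbance ratio 573/405 nm.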
TDP1 cell noCPT: qHTS for Inhibitors of human tyrosyl-DNA phosphodiesterase 1 (TDP1): qHTS in cells in absence of CPT; Potency, µM (series often up to 46.2 µM), hits mostly inhibitors; hit rate 15% among 420,000; DT40 Tdp1-/- hTDP1 cells, no CPT, ATP luminescence, 48 h; note: nearly all actives have a fitted effect of over 55% in size
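DT40 Tdp1-/-;hTDP1 cells, no CPT (DMSO vehicle only), 400 cells/well; compounds pin-transferred; ≥48 hr, 37 °C; CellTiter-Glo 30 min RT dark, luminescence read.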
HT1080 IDH1KD tx: kills HT-1080 cells with IDH1 knockdown; HT-1080 IDH1 knockdown viability, ATP luminescence, 48 h; Potency, µM (series often up to 46.1 µM), most hits filed as cytotoxic; hit rate 2% among 360,000; AID 686971
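% activity derives from luminescence (CellTiter-Glo), normalised to DMSO and no-cell wells. HT-1080-IDH1KD cells, 750/well, had 48 h compound exposure at 37 °C.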
IL1B secr inh: inflammasome signaling inhibition, IL-1 beta readout; THP-1 LPS/ATP IL-1B secretion, AlphaLISA, 16 h; hits give low values; activity change, % at 57.5 µM; hit rate 4.7% among 360,000; AID 743279; in the data active = activity change below about -50%; inconclusive = mostly about -30% to -49%
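THP-1 cells pretreated 1 hr with compounds (up to 57.5 uM final), then stimulated with LPS (250 ng/mL final) plus ATP (1.25 mM final); secreted IL-1B measured by AlphaLISA after 16 hr, decreased signal indicating inhibition.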
DT40 TDP1 CPT: DT40-hTDP1 cell growth loss with CPT; chicken DT40 Tdp1-/-;hTDP1 cells + 20 nM CPT, ATP luminescence, 48 h; Potency, µM (series often up to 46.2 µM), most hits filed as inhibitors; hit rate 12% among 420,000; AID 686979; note: nearly all actives have a fitted effect of over 55% in size
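Chicken DT40 Tdp1-/- cells complemented with human TDP1, 400 cells/well, exposed to compounds plus 20 nM camptothecin for at least 48 h at 37 C; viability read as ATP content by CellTiter-Glo luminescence.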
A number is an active result; ! = not confirmed by another sample. The entries come from a sample that favours hits as a whole. Unless noted, calls come from the whole dose curve; as a rule, active = well fitted curve in the direction sought with a large enough effect; inconclusive = small, poorly fitted or top-dose-only effect, or another doubt; inactive = no such curve, though single readings can be large; an effect the other way counts as inactive or inconclusive.

Cc1ccc(Nc2nc(N)c([N+](=O)[O-])c(N3CCOCC3)n2)cc1 was read as HT1080-NT tox inactive, 12-LOX inh inactive, TDP1 cell noCPT inactive, HT1080 IDH1KD tx inactive, IL1B secr inh inactive and DT40 TDP1 CPT inactive.
Brc1ccc(-c2nc(-c3ccccc3)no2)o1 was read as HT1080-NT tox inactive, 12-LOX inh inactive, TDP1 cell noCPT inactive, HT1080 IDH1KD tx inactive, IL1B secr inh inactive and DT40 TDP1 CPT inactive.
CC(=O)c1cccc(CN(C)CC2CCCN(CCc3ccccc3C)C2)c1 (stereo unspecified) was read as HT1080-NT tox inactive, 12-LOX inh inactive, TDP1 cell noCPT inconclusive, HT1080 IDH1KD tx inactive, IL1B secr inh inactive and DT40 TDP1 CPT 16.4µM.
For CCc1ccccc1Nc1cc(C(=O)NC2CCC(C)CC2)c2ccccc2n1 (stereo unspecified) the results were 12-LOX inh inactive, TDP1 cell noCPT inconclusive and DT40 TDP1 CPT 12µM.
`Cc1ccc(N=Cc2cccc([N+](=O)[O-])c2)c(C)c1` gave 12-LOX inh inactive.
Cc1ccc(C(=O)Nc2cccc(C#N)c2)cc1F was read as 12-LOX inh inactive.
Screening CCNC(=S)NS(=O)(=O)c1ccc(CC)cc1 returned HT1080-NT tox inactive, 12-LOX inh 6.3µM, TDP1 cell noCPT inactive, HT1080 IDH1KD tx inactive, IL1B secr inh inactive and DT40 TDP1 CPT inactive.
COc1ccc(CC(=O)Nc2c(C(=O)N3CCN(c4ccccc4F)CC3)oc3ccccc23)cc1OC was read as 12-LOX inh inactive, TDP1 cell noCPT 13µM and DT40 TDP1 CPT 10µM.
Cc1ccc(-c2csc(N3CCN(CCCn4c(C(F)(F)F)nc5ccccc54)CC3)n2)cc1 was read as HT1080-NT tox inconclusive, 12-LOX inh inactive, TDP1 cell noCPT 15µM, HT1080 IDH1KD tx inactive, IL1B secr inh inactive and DT40 TDP1 CPT 21µM.
`CC(=O)N1CCN(c2ccc(NC(=O)COc3ccc(C)cc3)cc2Cl)CC1` gave 12-LOX inh inactive.
For COc1cc(CC(=O)Nc2ccc3c(c2)NC(=O)C(C)O3)cc(OC)c1OC (stereo unspecified) the results were 12-LOX inh inactive.
`O=CNNC(=S)Nc1cc(Cl)ccc1Cl` gave 12-LOX inh inactive.
COc1cc(-c2noc(-c3ccc(NCCc4ccccc4)c([N+](=O)[O-])c3)n2)cc(OC)c1OC was read as 12-LOX inh inactive, TDP1 cell noCPT 4.1µM and DT40 TDP1 CPT 5.2µM.
Screening O=C(NCC1CCN(Cc2cccc(F)c2)CC1)C1CCN(c2cn[nH]c(=O)c2)C1 (stereo unspecified) returned 12-LOX inh inactive.
For CCN(CC)S(=O)(=O)c1cc(N)ccc1C the results were 12-LOX inh inactive.
COc1ccccc1-c1cc(C(=O)N2CCN(c3ccccc3OC)CC2)no1 was read as HT1080-NT tox inconclusive, 12-LOX inh inactive, TDP1 cell noCPT inconclusive, HT1080 IDH1KD tx inconclusive, IL1B secr inh inactive and DT40 TDP1 CPT 18.4µM.
`N#Cc1ccsc1NC(=O)CN1CCN(S(=O)(=O)c2ccc3ccccc3c2)CC1` gave HT1080-NT tox inactive, 12-LOX inh inactive, TDP1 cell noCPT 16.4µM, HT1080 IDH1KD tx inactive, IL1B secr inh inactive and DT40 TDP1 CPT inconclusive.
`COC(=O)c1ccccc1NC(=O)Cn1cnc2cc(C)c(C)cc21` gave HT1080-NT tox inactive, 12-LOX inh inactive, TDP1 cell noCPT 23µM, HT1080 IDH1KD tx inactive, IL1B secr inh inactive and DT40 TDP1 CPT 15µM.
CCCN(CC1CC1)C(=O)[C@@H]1COCC(=O)N1Cc1ccccc1 was read as 12-LOX inh inactive.
`COc1ccc(-c2c(C)oc3cc(OCC(=O)N4CCN(c5ccccn5)CC4)ccc3c2=O)cc1` gave 12-LOX inh inactive.
CCCCCCCNS(=O)(=O)c1ccc(OC)c2ncccc12 was read as 12-LOX inh inactive.
For CC(=O)N1CCC(C(=O)N2CCCN(c3cc(-c4ccc(Cl)cc4)[nH]n3)CC2)CC1 the results were 12-LOX inh inactive.
Cc1ccc(C(=O)NCC(=O)OCC(=O)Nc2ccc3[nH]c(=O)[nH]c3c2)cc1 was read as HT1080-NT tox inactive, 12-LOX inh inactive, TDP1 cell noCPT inactive, HT1080 IDH1KD tx inactive, IL1B secr inh inactive and DT40 TDP1 CPT inactive.
`CCOC(=O)C1=C(C)N=c2s/c(=C/c3cccc([N+](=O)[O-])c3O)c(=O)n2C1c1ccccc1` (stereo unspecified) gave HT1080-NT tox inactive, 12-LOX inh inconclusive, TDP1 cell noCPT 16µM, HT1080 IDH1KD tx inactive, IL1B secr inh inactive and DT40 TDP1 CPT 13µM.
Screening Cc1ccc(Cl)cc1N1CCN(S(=O)(=O)c2c(C)[nH]c(C)c2C(=O)N2CCCCC2)CC1 returned HT1080-NT tox inactive, 12-LOX inh inconclusive, TDP1 cell noCPT inconclusive, HT1080 IDH1KD tx inactive, IL1B secr inh inconclusive and DT40 TDP1 CPT 16µM.
Screening COC(=O)c1cc(OC)c(OC)cc1NC(=O)c1cccc(OC)c1OC returned HT1080-NT tox inactive, 12-LOX inh inactive, TDP1 cell noCPT 5.8µM, HT1080 IDH1KD tx inactive, IL1B secr inh inactive and DT40 TDP1 CPT inconclusive.
For O=C1NC[C@@H](CCCCN2C[C@H](Cc3ccc(O)cc3)N(CC3CCCCC3)C(=O)C2=O)N(Cc2ccccc2)C1=O the results were HT1080-NT tox inactive, 12-LOX inh inactive, TDP1 cell noCPT inactive, HT1080 IDH1KD tx inconclusive, IL1B secr inh inactive and DT40 TDP1 CPT inactive.
`CCN1c2cc(C(=O)Nc3cccc(Br)c3)ccc2C(=O)N2CCCCC21` (stereo unspecified) gave 12-LOX inh inactive.
Screening Cn1c(-n2cccc2)c(-c2c(-c3ccc(F)cc3)[nH]c3c2c(=O)n(C)c(=O)n3C)c(=O)n(C)c1=O returned 12-LOX inh inactive, TDP1 cell noCPT inactive and DT40 TDP1 CPT inactive.

Screens (PubChem)
